High-throughput results from PubChem BioAssay.
An excerpt weighted towards active compounds, which were near 11% of everything screened.
Pf growth 96h: Primary qHTS for delayed death inhibitors of the malarial parasite plastid, 96 hour incubation. P. falciparum luciferase reporter growth, 96 h. Potency, µM (series often up to 28.7 µM), for the others: at the highest dose activity change, negative = inhibition, most hits filed as inhibitors. actives 6.9% (n = 320,000). AID 504834, 2011; further: on the % scale 0 is the no-effect control and ±100 the full control effect
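Compounds incubated with erythrocytes infected by luciferase-expressing P. falciparum (2% hematocrit, 0.05% parasitemia final) for 96 hours, 37 C in 5% CO2. Growth inhibition scored as decreased luciferase luminescence.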
Pf growth 48h: Primary qHTS for delayed death inhibitors of the malarial parasite plastid, 48 hour incubation; P. falciparum luciferase growth in erythrocytes, 48 h; Potency, µM (titrated, usually from 28.7 µM), for the others: at the top dose activity change, negative = inhibition, usual class: inhibitors; AID 504832, 2011; actives 5.9% (n = 310,000); further: on the % scale 0 is the no-effect control and ±100 the full control effect
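Compounds are pin-transferred into medium, infected erythrocytes (2% hematocrit, 0.1% parasitemia final) are added, and plates sit one parasite generation at 37 C in 5% CO2. Detection reagent is then added and luminescence measured.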
AMA1 RON2 block: qHTS for Inhibitors of AMA1-RON; Towards Development of Antimalarial Drug Lead: Primary Screen. AlphaScreen AMA1-biotinylated RON2 peptide binding. Potency, µM (doses to about 58.2 µM), for the others: at the highest dose activity change, negative = inhibition, hits mostly inhibitors. actives 0.2% (n = 360,000). AID 720542, 2013;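 further: 0% = vehicle wells and -100% = peptide control; nearly all actives have a fitted effect of over 45% in size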
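AMA1 (3D7) with his tag at 25 nM final met compounds first, then biotinylated RON2 peptide at 25 nM; detection used donor plus acceptor beads, 10 µg/mL apiece, read by AlphaScreen after 30 min at room temperature.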
Sm TGR inh: qHTS Assay for the Inhibitors of Schistosoma Mansoni Peroxiredoxins | purified TGR, DTNB reduction, TNB absorbance 405 nm | Potency, µM (titrated, usually from 114 µM), for inactives: at the highest dose activity change, negative = inhibition, usual class: inhibitors | actives 3% (n = 360,000); further: on the % scale 0 is the no-effect control and ±100 the full control effect; nearly all actives have a fitted effect of over 60% in size
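First, TGR (20 nM dispensed) and NADPH were mixed with compound. Second, a 15 min room-temperature incubation followed. Third, further NADPH and then DTNB were added to start the reaction. Finally, TNB absorbance was monitored kinetically.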
NS1 function inh: qHTS Assay for Inhibitors of Influenza NS1 Protein Function | AID 2326, 2010 | Potency, µM (series often up to 46.1 µM), for inactives: at the top dose activity, positive = more growth | actives 0.4% (n = 270,000); calls by dose curve; further: actives are rising curves; nearly all actives have a fitted effect of over 50% in size
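A cell-based growth assay was used: compounds that relieve NS1-induced slow growth of budding yeast raise OD600. Assay medium was yeast nitrogen base with ammonium sulphate and -URA supplement, pH 6.0, with 2% galactose.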
Active calls of the source: *; ? = inconclusive; nt = no result given; ! = a repeat was not active; [ ] = dose if it differs, or a comment. Unless noted, the call rests on the fitted dose curve; in most records, active means well fitted curve in the direction sought with a large enough effect; inconclusive means small, poorly fitted or top-dose-only effect, or another doubt; inactive means no such curve, though single readings can be large; an effect the other way counts as inactive or inconclusive. Potency means the concentration at half of the fitted maximal effect.

SMILES	Pf growth 96h	Pf growth 48h	AMA1 RON2 block	Sm TGR inh	NS1 function inh
COc1ccc(/C(O)=C2/C(=O)C(=O)N(CCCN3CCOCC3)C2c2ccc(C(C)C)cc2)cc1 (centres undefined)	?	-1%	0%	-16%	1%
COc1cccc(CN2CCN(C(=O)c3cc(-c4cccnc4)nc4ccc(C)cc34)CC2)c1	?	9.3µM*	-14%	-23%	-14%
CCN1C(=NCc2ccco2)N[C@@H](c2cccc(F)c2)C(C(=O)OC)=C1C	?	?	0%	2%	7%
COc1ccc([C@]23Cc4ccccc4C(O2)C2=C(CC4(CCCCC4)OC2=O)O3)cc1	?	?	nt	-18%[22.9 µM]	14%
Clc1cccc(Cl)c1C1Nc2cccc3cccc(c23)N1	6%	?	12%	3.2µM*	-8%
CC(=O)c1ccc(C(=O)NC2CCCN(Cc3ccccc3F)C2)cc1 (centres undefined)	5.9µM*	-11%	17%	-2%	0%
OC1(Cc2ccccc2)CCNCC1	15%	12%	12%	45µM*!	-1%
O=C(CCl)NN=C(c1ccccc1)c1ccccc1	?	4%	39%	11µM*	0%
COc1ccc(OC(=O)C(C)N2C(=O)c3ccccc3C2=O)cc1 (centres undefined)	30%	-2%	14%	?	-23%
COC(=O)CSc1ncnc2c1sc1nc3c(cc12)COC(C)(C)C3	?	81%	-4%	2%	0%
COc1ccc(NC(=O)c2c(NCc3sccc3C)sc3c2CCCCC3)c(OC)c1	nt	nt	nt	13µM*	nt
CCOC(=O)c1cnn2c(C(F)(F)F)cc(-c3ccco3)nc12	2%	2%	7%	0%	-2%
CC(C)CNc1ncnc2c1ncn2[C@H]1CN(CCc2ccccc2)C[C@@H](CO)O1	nt	nt	-6%	nt	nt
CCN(CC)CCCN=C1N[C@@H](c2cccc(C(F)(F)F)c2)C(C(=O)OC)=C(C)N1CC	nt	nt	-1%	nt	nt
COC(=O)c1cc2sccc2n1CC(=O)Nc1ccc(OC)c(OC)c1OC	20%	2.1µM*	-9%	2%	?
Cn1c(=O)n(C)c2cc(N3CCCCC3)c(NC(=O)c3cccc(Cl)c3)cc21	?	10µM*	22%	-25%	-1%
O=[N+]([O-])c1ccccc1S(=O)(=O)N1CCCC(C(F)(F)F)C1 (centres undefined)	0.83µM*	8%	-17%	-7%	-4%
CCCN(CCC)C(=O)Cn1c(=O)n(-c2ccc(Cl)cc2)c(=O)c2c3c(sc21)CCCC3	nt	nt	nt	2%	nt
COc1ccc(-c2cc(N3C(=O)Nc4ccccc4N3O)n[nH]2)c(OC)c1	10%	2%	-6%	-1%	nt
Cn1cc(CNCc2cnc3ccccn23)c(-c2ccc(Oc3ccccc3)cc2)n1	-4%	?	28µM*	17%	4%
O=[N+]([O-])c1ccc(S(=O)(=O)NCC(c2cccnc2)N2CCc3ccccc32)cc1 (centres undefined)	15µM*	12µM*	-21%	-5%	nt
O=C(/C=C/c1ccccc1O)c1ccc(Cl)cc1	15µM*	27%	-8%	?	-35%
CCCC(C)NC(=O)C1c2ccccc2Oc2ccccc21 (centres undefined)	?	8%	8%	-3%	21%
COc1ccc(NC(=O)COc2ccc(/C=C/c3cccc[n+]3C)cc2OC)cc1	5%	0.93µM*	-1%	2%	-5%
CCOc1ccc2[nH]c(=O)c(C(c3nnnn3Cc3ccco3)N3CCC(C)CC3)cc2c1 (centres undefined)	25%	?	-2%	45µM*	-20%
SMILES	Pf growth 96h	Pf growth 48h	AMA1 RON2 block	Sm TGR inh	NS1 function inh
O=C(NC1CCCC1)C(c1ccccn1)N(C(=O)c1csnn1)c1ccccc1Cl (centres undefined)	?	-6%	2%	-9%	4%
CC1(C)CC(NCc2ccccc2)=CC(=S)N1	nt	nt	-6%	nt	nt
Cc1ccc(-c2nc(=S)c3c(n2Cc2ccco2)CCCC3)cc1	76%	?	-5%	8.9µM*	1%
CCOCCc1nnc(NC(=O)C(=O)c2cc(C)n(-c3ccc(Cl)cc3)c2C)s1	nt	nt	nt	3%	nt
O=C(c1ccc(Cl)c(S(=O)(=O)N2CCOCC2)c1)N1CCN(c2ccccn2)CC1	12µM*	12µM*	5%	-1%	nt
Cc1cccc(NS(=O)(=O)c2cccc(C(=O)N3CCN(C/C=C/c4ccccc4)CC3)c2)c1	10µM*	12µM*	-1%	-5%	nt
CCc1nnc(NS(=O)(=O)c2ccc(NS(=O)(=O)c3ccc(NC(C)=O)cc3)cc2)s1	29%	nt	nt	-6%	11%
CCN(CC)C(=O)c1c(C)[nH]c(=S)c(C#N)c1-c1ccco1	-30%	-15%	50%	14µM*	nt
Cc1[nH]c2ccccc2c1C(=O)CCl	10µM*	?	-9%	2µM*	7%
CN(C)c1cccc(C(=O)N(C)C2CCCN(Cc3ccccc3F)C2)c1 (centres undefined)	4.1µM*	?	-2%	-23%	1%
O=C(Cn1ncc2c(=O)oc3ccccc3c21)N1CCC(N2CCCCC2)CC1	12µM*	17%	1%	-1%	-2%
COc1ncnc2c1oc1nc(CC(C)C)c3c(c12)CCCC3	31%	11%	-11%	10%	11%
COc1ccc2nc(N3C(=O)CC(C(C)c4ccccc4)C3=O)sc2c1 (centres undefined)	3.7µM*	-7%	3%	4%	2%
CN(C(=O)C1CCOC1)c1nnc(-c2ccccn2)s1 (centres undefined)	13µM*	116%	-14%	-7%	3%
COc1ccc(N2C(=O)CC(N3CCN(c4ccc(S(C)(=O)=O)cc4)CC3)C2=O)cc1 (centres undefined)	-23%	nt	-2%	18µM*	2%
c1ccc(-c2csc3ncnc(N4CCN(Cc5ccc6c(c5)OCO6)CC4)c23)cc1	?	13µM*	-5%	18µM*	7%
Cc1ccc(CCNC(=O)Cn2ncc3c(=O)oc4ccccc4c32)cc1	nt	nt	nt	-6%	nt
COc1ccc(NC(=O)CNC(=O)c2nn(-c3ccc(OC)c(Cl)c3)c(=O)c3ccccc23)c(OC)c1	-30%	9.3µM*	1%	-7%	4%
CCOP(=O)(OCC)/C(C#N)=C/c1ccoc1	28%	-2%	28%	45µM*	9%
COc1ccc(C(=O)NCCn2ccc3ccccc32)cc1	0%	?	1%	-1%	-17%
CC(C)(C)C(=O)NCC12C=CC(O1)C1C(=O)N(c3ccccc3)C(=O)C12 (centres undefined)	2.1µM*	27%	-2%	1.6µM*	-31%
